In PubChem BioAssay (NCI):
About 79,000 compounds went through this panel and 15% of them were active in at least one assay; those are over-represented in the sample as a whole. Values without a mark were called inactive. Activity calls are given as the source filed them. Cut-off read from the data, not from the text of the source: active = growth inhibition above about 70%; inactive = the rest.

Key:
[1] = NCI Yeast Anticancer Drug Screen. Data for the rad50 strain (AID 155);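 note: 0% = growth of vehicle-only cultures of the same strain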; details: S. cerevisiae rad50 strain growth inhibition; at 50.0 µM; active compounds read high
Outline: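 Vehicle-treated cultures provide the reference for the growth inhibition reported for compound-exposed, repair-deficient yeast.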

[2] = NCI Yeast Anticancer Drug Screen. Data for the mec2-1 strain (AID 157); details: S. cerevisiae mec2-1 strain, at 50.0 µM, active compounds read high
Outline: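 Compounds were applied to mec2-1 yeast cells. Their growth was then compared with that of vehicle-treated cultures to give growth inhibition.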

[3] = NCI Yeast Anticancer Drug Screen. Data for the sgs1 mgt1 strain (AID 161);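 note: 0% = growth of cultures given vehicle only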; details: S. cerevisiae sgs1 mgt1 strain, at 50.0 µM, active compounds read high
Outline: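 Yeast cells carrying a defined DNA-repair defect were exposed to test compounds. Growth inhibition was measured relative to vehicle-treated controls.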

[4] = NCI Yeast Anticancer Drug Screen. Data for the cln2 rad14 strain (AID 165);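 note: 0% = growth equal to vehicle treated cultures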; details: S. cerevisiae cln2 rad14 strain, at 50.0 µM, active compounds read high
Outline: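 Strain: cln2 rad14 yeast, altered in cell cycle control and DNA damage repair. Read-out: growth inhibition vs vehicle.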

[5] = NCI Yeast Anticancer Drug Screen. Data for the bub3 strain (AID 167); details: S. cerevisiae bub3 mutant strain, at 50.0 µM, active compounds read high
Outline: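 Mutant yeast screening strain plus compound; vehicle-treated cultures serve as the 0% inhibition reference.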

[6] = NCI Yeast Anticancer Drug Screen. Data for the mlh1 rad18 strain (AID 175); details: S. cerevisiae mlh1 rad18 strain growth inhibition; at 50.0 µM; active compounds read high
Outline: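 A repair-deficient yeast strain is exposed to test compound, and growth is scored relative to vehicle-treated controls.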

| SMILES | growth inhibition [1] | growth inhibition [2] | growth inhibition [3] | growth inhibition [4] | growth inhibition [5] | growth inhibition [6] |
| --- | --- | --- | --- | --- | --- | --- |
| CNC(=O)Sc1ccc(C)c([N+](C)(C)C)c1 | 10.1% | 5.6% | 9% | -9.6% | 18.1% | 18.5% |
| COC(=O)CCC(=O)C(CC(=O)OC)C(=O)CCC(=O)NCCc1ccccc1 (configuration not stated) | -30.1% | -21.9% | -41.5% | 2.4% | -24.2% | -31.4% |
| Cc1ccc(F)c([N+](=O)[O-])c1 | -3.55% | 7.1% | -10.5% | 0% | -9.65% | -6.5% |
| Cc1ccc(S(=O)(=O)Oc2ccc(N(CC(=O)O)S(=O)(=O)c3ccc(C)cc3)cc2)cc1 | 45.3% | 9.8% | 29.4% | 11.8% | -1.35% | 17.5% |
| CCCCCCCCCCOC(=O)C(C)O (configuration not stated) | 8.4% | 2.95% | 5.35% | 5.55% | -16.3% | -4.75% |
| CC(C)(C)C(=O)/C=C/c1ccc(Oc2ccccc2)cc1 | 27.8% | -28.7% | 4.05% | -15.6% | -19.8% | -20.8% |
| CCCC(C)C(=O)OCCOCC (configuration not stated) | 4.55% | 2.8% | -1.5% | -32.4% | 9.3% | 49.9% |
| O=[N+]([O-])c1cc2c3c(cccc3c1O)CC2 | -18.1% | -8.9% | -4% | -9.85% | 4.45% | 24% |
| CCOC(=O)/C(=C/c1ccc(C(=O)OC)cc1)N(CC)CC | -26.5% | -20.5% | -12.1% | 12.2% | -20.1% | -25.8% |
| O=C1c2cc([N+](=O)[O-])ccc2-c2c(I)cccc21 | 4.25% | 2.7% | -5.35% | 5.75% | -9.25% | -6.45% |
| COc1ccc(/C=C2\N=C(c3ccccc3)N(Nc3nnc(NN4C(=O)/C(=C/c5ccc(OC)cc5)N=C4c4ccccc4)c4ccccc34)C2=O)cc1 | -9.4% | -10.3% | 1.65% | 8.7% | -21.4% | 4.35% |
| COc1cccc2c(=O)c3c(oc12)CCC(C)C3 (configuration not stated) | -10.6% | 4.35% | 5.85% | -35.7% | -14.8% | -9.4% |
| Nc1nnnn1NC(=O)c1ccccc1 | -2.1% | -6.8% | -5.35% | -11.5% | -6% | -11.3% |
| CCOc1ccc(OCC)c(N)c1 | -25.9% | 2.1% | -2.5% | -44% | 10.2% | -19.5% |
| CCN(CC)Cc1ccccc1COC(=O)/C=C/c1ccccc1 | 9.8% | 13.3% | 11.6% | 7.1% | 12.9% | 13.9% |
| COc1cc2cnc(-c3ccncc3)c(N)c2cc1OC | -0.75% | 8.4% | -11.6% | 24.6% | 7.8% | 7.65% |
| Cc1cc(N=Nc2cc(Br)cc(Br)c2)cc(C)c1N | 10.8% | 1.3% | 18.1% | -12.2% | 3.55% | 7.65% |
| CCCCN(CCCC)CC(O)c1cc(Cc2ccccc2)nc2c(Cl)cc(Cl)cc12 (configuration not stated) | 95.3% (active) | 95.5% (active) | 96.8% (active) | 89.8% (active) | 95% (active) | 96.2% (active) |
| CCOC(=O)COc1cc2c(cc1Cc1ccc(OC)cc1)OCO2 | -5.4% | -7.45% | 5.45% | 6.2% | 39.4% | 11.7% |
| CC(C)NC(=O)OCc1c(COC(=O)NC(C)C)c2n(c1-c1ccc(Cl)c(Cl)c1)CCS2(=O)=O | -0.5% | 2.2% | 4.5% | -36.1% | -1.95% | 8.15% |
| O=C1NC(=O)C(=Cc2cc3c(cc2Br)OCO3)C(=O)N1 | 32% | 30.9% | 40.7% | 7% | 41.9% | 25.9% |

| SMILES | growth inhibition [1] | growth inhibition [2] | growth inhibition [3] | growth inhibition [4] | growth inhibition [5] | growth inhibition [6] |
| --- | --- | --- | --- | --- | --- | --- |
| CCOC(=O)C1=C(C)N(NC(N)=O)C2(O)CCCC(=O)C12C (configuration not stated) | 5.35% | -0.45% | 0.65% | -52.2% | -3.8% | 2.2% |
| Cc1csc[n+]1C/C(=N/O)c1ccc(I)cc1 | 36.2% | -3.75% | 14.8% | 3.65% | 2.75% | 17.1% |
| COn1c2ccccc2c2c1cc1ccccc1[n+]2[O-] | -7.15% | -5.95% | -8.9% | -52.5% | -9.65% | -13.4% |
| CC(C)(C)n1c(=O)n(C(=O)C(Cl)(Cl)Cl)n(C(=O)C(Cl)(Cl)Cl)c1=O | -13.8% | -16.6% | -14.6% | 19.1% | -10.3% | -4.45% |
| CN(C)c1ccc(/C=N/NC=O)c(Cl)c1 | 0.15% | 8.25% | -0.6% | 11.3% | -0.65% | -15.3% |
| O=C(Nc1ccc(F)cc1)C(Br)C(Br)c1ccccc1 (configuration not stated) | 91% (active) | 88.2% (active) | 93.9% (active) | 49% | 81.5% (active) | 95.5% (active) |
| CC(NCCCNC(C)C(=O)O)C(=O)O (configuration not stated) | 21.8% | 1.45% | 26.8% | 32.3% | 11.1% | 13.4% |
| Cc1cccc(NC(=O)COc2ccc(Cl)cc2C)c1 | 8.35% | 4.4% | 9.55% | 39.5% | 0.4% | -0.2% |
| COc1cc([C@@H]2OC[C@@H]3C(c4cc(OC)c5c(c4)OCO5)OC[C@@H]32)cc(OC)c1OC (some centres not stated) | 23.8% | -4.5% | 26.6% | 31.1% | 4.3% | -40.8% |
| C=Cn1c2ccccc2c2ccccc21 | 46.9% | 18.9% | 26.9% | 15.2% | -6.75% | -0.55% |
| CC1OC(c2ccccc2)C(=O)N1C1(C)C(=O)N2CCOC21c1ccccc1 (configuration not stated) | 8.4% | 11.2% | 2.15% | 5% | -1.95% | -3.05% |
| COc1cc2c(cc1Oc1c(O)c(OC)cc3c1C(C)N(C)CC3)C(C)N(C)CC2 (configuration not stated) | 37.5% | -8.1% | 2.4% | 0.8% | 2.5% | 14.9% |
| CCOc1c(Cl)cc(Cl)cc1C(c1ccc(Cl)cc1S(=O)(=O)O)c1cc(Cl)cc(Cl)c1OCC | 99.2% (active) | 99.3% (active) | 99.6% (active) | 98% (active) | 99% (active) | 99.2% (active) |
| Cc1cccc(/C=C/c2cccc[n+]2[O-])[n+]1[O-] | 3.1% | -11.2% | -19.9% | -31.8% | -0.2% | -5.25% |
| COc1ccc(CNc2ccccc2C(=O)O)cc1OC | 11.2% | 2.8% | -1.95% | 31.4% | 32.8% | 8.65% |
| Cc1ccc(S(=O)(=O)NC(CO)C(=O)O)cc1 (configuration not stated) | -1.1% | -18.6% | -30.4% | -24.6% | -46% | -9.65% |
| CCOC(=O)C(C(C)=O)C(c1ccc(N(C)C)cc1)C(C(C)=O)C(=O)OCC (configuration not stated) | 8.75% | -7% | 7.75% | -6.2% | -4% | 9.45% |
| O=C(CN1CCCc2ccccc21)c1ccc(Cl)cc1 | -13.2% | -2.05% | 2.55% | 9.2% | 14.1% | 4.35% |
| CC(C)CC(C)(CC(C)C)C(=O)O | 9.95% | -7.75% | 7.8% | -1.5% | -1.3% | 11.8% |
| CC(C=O)CCC(C)(O)C=O (configuration not stated) | -9.4% | -7.8% | -7% | 8.65% | -10.5% | 1.45% |
| CC(C)(O)c1ccccc1[S+]1OC(C)(C)c2ccccc21 (configuration not stated) | 27.9% | 17.6% | 30.3% | 56.8% | 98.3% (active) | 35.8% |
